# Only a selection was taken, and hits are over-represented in it overall.
# ARNT TACC3 PPI: disruptors of ARNT/TACC3 protein interaction, primary screen, biochemical, AlphaScreen, single concentration; 390,000 tested, 0.66% active; inhibition, % at 9.99 µM; AlphaScreen His-ARNT PAS-B/GST-TACC3 binding, luminescence; TACC3 fragment carries E629A point mutation; Transforming acidic coiled-coil-containing protein 3 (Homo sapiens), Q9Y6A5;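 active = mean inhibition of replicates at least 50% and at least half of replicates each reaching 50%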;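 note: 0% = complete ARNT plus TACC3 wells and 100% = ARNT alone without TACC3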
# ALR H2O2 inh: inhibitors of human ALR sulfhydryl oxidase, primary screen, biochemical, H2O2 detection, HRP-luminol luminescence, single point | purified ALR, DTT oxidation | inhibition, % (no concentration beside the values) | AID 485317, 2010 | FAD-linked sulfhydryl oxidase ALR (Homo sapiens), P55789 | 290,000 tested, 3.8% active;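 active = mean replicate inhibition above about 79%, with every replicate also reaching it, limit read from the data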
# ERp5 block: inhibitors of ERp5-driven insulin aggregation, primary screen, biochemical, turbidity, absorbance 650 nm, single point | Protein disulfide-isomerase A6 (Homo sapiens), Q15084 | 90 min | inhibition, % at 9.99 µM | 350,000 tested, 0.05% active | AID 651711, 2012;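 active = mean replicate inhibition above about 25%, with every replicate also reaching it, limit read from the data, passing the limit was not always enough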
# PDI inh: inhibitors of human PDI, primary screen, biochemical, turbidity, single point, plate reader; PDI insulin aggregation turbidity, A650, 90 min; inhibition, % at 10 µM; 350,000 tested, 0.052% active; AID 588391, 2011;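 active = mean inhibition across replicates of 30% or more, whatever share of single replicates reach that level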
# NRP1-CendR mod: modulators of CendR peptide binding to NRP-1, primary screen, biochemical, fluorescence polarization, uHTS. Neuropilin-1 (Homo sapiens), O14786. FAM-RPARPAR peptide binding to NRP-1. inhibition, % at 25 µM. 360,000 tested, 0.85% active. AID 602438, 2012;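 active = inhibition or corrected inhibition above about 18%, plus a signal ratio from 0.5 to 1.5, limit read from the data, passing the limit was not always enough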
# Target sequence (O14786 whole entry, looked up): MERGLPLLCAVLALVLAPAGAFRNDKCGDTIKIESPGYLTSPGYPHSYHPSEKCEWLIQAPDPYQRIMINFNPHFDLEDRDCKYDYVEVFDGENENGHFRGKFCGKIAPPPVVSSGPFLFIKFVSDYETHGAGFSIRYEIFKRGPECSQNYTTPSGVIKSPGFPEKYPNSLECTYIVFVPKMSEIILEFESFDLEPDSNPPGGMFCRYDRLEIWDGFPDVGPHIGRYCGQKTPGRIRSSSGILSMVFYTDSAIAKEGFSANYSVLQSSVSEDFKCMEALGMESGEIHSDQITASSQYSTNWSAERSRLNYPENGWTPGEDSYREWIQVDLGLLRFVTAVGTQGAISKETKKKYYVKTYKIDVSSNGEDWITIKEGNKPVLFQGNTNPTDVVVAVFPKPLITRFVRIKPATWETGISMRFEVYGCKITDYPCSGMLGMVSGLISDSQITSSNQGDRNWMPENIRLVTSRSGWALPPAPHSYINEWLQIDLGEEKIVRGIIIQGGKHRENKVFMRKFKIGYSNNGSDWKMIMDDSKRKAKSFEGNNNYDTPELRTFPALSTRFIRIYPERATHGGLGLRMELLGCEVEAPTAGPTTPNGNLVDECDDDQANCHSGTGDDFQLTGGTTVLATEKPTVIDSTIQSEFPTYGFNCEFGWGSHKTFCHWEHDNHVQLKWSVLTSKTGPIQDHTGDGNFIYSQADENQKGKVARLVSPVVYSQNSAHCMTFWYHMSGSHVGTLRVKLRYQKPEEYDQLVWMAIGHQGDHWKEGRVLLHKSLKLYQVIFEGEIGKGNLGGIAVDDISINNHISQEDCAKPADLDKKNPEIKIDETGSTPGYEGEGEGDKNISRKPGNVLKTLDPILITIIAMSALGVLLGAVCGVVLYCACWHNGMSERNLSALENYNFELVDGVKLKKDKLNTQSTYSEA
# PglD inh: C. jejuni PglD acetyltransferase inhibitors, primary screen, biochemical, DTNB colorimetric, single point. UDP-N-acetylbacillosamine N-acetyltransferase PglD (Campylobacter jejuni). purified PglD enzyme, DTNB colorimetric CoA detection. inhibition, % at 12.5 µM. 360,000 tested, 0.098% active. AID 602405, 2012; in the data active = inhibition above about 16%, passing the limit was not always enough
# * = called active by the depositor; . = no result shown.
SMILES,ARNT TACC3 PPI,ALR H2O2 inh,ERp5 block,PDI inh,NRP1-CendR mod,PglD inh
CC(=O)N(C)C[C@H]1Oc2cc(C#Cc3ccc(F)cc3)ccc2S(=O)(=O)N([C@@H](C)CO)C[C@H]1C,-8.8,.,-3.0,.,.,6.5
Cc1ccc2[nH]c3c(=O)n(CC(=O)NCCCN(C)Cc4ccccc4)ncc3c2c1,-4.0,-1.4,6.8,-6.3,-0.5,-0.9
O=Cc1c(Sc2ccccn2)nc2ccccn2c1=O,2.9,97.5*,.,-6.5,9.3,.
COc1ccccc1-c1cn(CC[C@H]2CC[C@@H](NC(=O)NC(C)C)[C@H](CO)O2)nn1,-9.3,.,7.6,.,.,-1.2
Cc1ccc(S(=O)(=O)N(C)/N=C/c2ccc(N(C)C)cc2)cc1,8.1,98.5*,1.3,4.2,12.6,-5.3
CC(C)CN(C(=O)CN1CCN(c2ccc(O)cc2)CC1)c1c(N)n(CC(C)C)c(=O)[nH]c1=O,-12.0,99.5*,8.7,-0.4,-0.1,.
COc1ccc(C(C2C(=O)CC(C)(C)CC2=O)C2C(=O)CC(C)(C)CC2=O)cc1CO,18.2,96.2*,2.4,0.6,-10.8,2.4
O=C(CN1CCCCC1)Nc1ccc(S(=O)(=O)N2CCCCCC2)cc1,-3.0,-18.1,.,-1.3,7.3,0.1
Cc1nc(S(=O)(=O)N2CCN(Cc3cccc(OCCO)c3)CC2)cn1C,-0.8,.,-2.3,.,.,3.3
O=C(CSC1CC(=O)N(c2ccc(C(=O)O)cc2)C1=O)Nc1ccc2ccccc2c1 (stereo unspecified),-6.3,99.6*,-5.9,2.0,5.9,.
CC1CCC2(CC1)SCC(=O)N2c1ccc(F)cc1 (stereo unspecified),-10.2,98.8*,0.9,-12.7,-7.8,.
O=C(NC(=S)Nc1cc([N+](=O)[O-])ccc1O)c1ccc2c(c1)OCO2,22.1,4.3,-19.5,3.0,-11.4,-0.5
CN1CCN(c2nc(Nc3ccc(F)cc3)nc(Nc3ccc(F)cc3)n2)CC1,18.2,90.8*,1.8,1.5,-1.2,0.5
CN(CCOc1ccc(Cl)cc1)c1ccc(S(=O)(=O)N2CCCCC2)cn1,-31.3,-2.6,.,8.9,18.7*,4.8
O=C(Nc1ccccc1C(=O)NCc1ccco1)NC1CCCCC1,-3.3,3.1,.,-0.4,20.1*,-8.6
COc1ccccc1OCC(=O)N1CCCC(Nc2ccc(C)c(C)c2)C1 (stereo unspecified),8.3,98.0*,-3.4,-6.3,2.7,4.0
COc1ccc2c3c(n(C)c2c1)[C@H](CO)N(C(=O)CN(C)C)CC31CN(Cc2nccs2)C1,.,.,6.4,.,.,.
CCC1C(=O)Nc2ccccc2N1C(=O)COc1ccccc1 (stereo unspecified),-2.9,-1.6,-0.1,-6.6,25.9*,-0.4
COc1ccc(S(=O)(=O)N2CCCCC2)cc1NC(=O)c1c(F)cccc1Cl,0.4,.,1.6,2.2,25.7*,1.8
CN1CCc2nc3sc(C(=O)C45CC6CC(CC(C6)C4)C5)c(N)c3cc2C1,-11.9,-4.8,.,3.2,-24.4,0.7
Nc1cc2sc(-c3ccc(C(=O)O)cc3)nc2cc1Cl,-3.9,-20.7,0.8,0.3,-9.5,2.2
COc1cccc(-c2nc(CS(=O)CC(=O)NCCc3ccc(C)cc3)c(C)o2)c1 (stereo unspecified),-1.4,13.7,1.2,1.2,-1.5,-0.9
COc1ccc(S(=O)(=O)N[C@@H]2CC[C@H](CC(=O)O)O[C@H]2CO)cc1,-11.1,.,1.4,.,.,1.0
COCCCNC(=S)NNC(=O)c1csc(C)n1,56.6*,.,2.7,-4.7,11.5,.
COc1ccc(S(=O)(=O)Nc2ccc3c(c2)C(=O)N([C@@H](C)CO)C[C@H](C)[C@@H](CN(C)C(=O)Nc2ccccc2)OCCCC[C@@H](C)O3)cc1,-13.7,.,.,.,.,-0.8
SMILES,ARNT TACC3 PPI,ALR H2O2 inh,ERp5 block,PDI inh,NRP1-CendR mod,PglD inh
COc1ccccc1CCC(=O)Nc1ccc(S(=O)(=O)Nc2cc(C)nc(C)n2)cc1,6.0,54.5,4.5,-2.3,-5.6,1.8
O=C(c1cccc(NS(=O)(=O)c2ccccc2)c1)N1CCCC1,.,1.1,1.0,3.9,5.3,0.7
Cc1oc(-c2cccs2)nc1CS(=O)CC(=O)NCCCOC(C)C (stereo unspecified),-1.6,98.6*,.,2.7,-11.8,.
CO[C@@H](C(=O)N(C)C[C@@H]1OCc2ccccc2-c2c(n(C)c3ccccc23)C(=O)N([C@H](C)CO)C[C@@H]1C)c1ccccc1,0.2,.,-8.2,.,.,-4.8
COc1ccc(NC2CCCN(C(=O)CN3CCOC3=O)C2)cc1 (stereo unspecified),4.2,98.3*,-6.0,4.0,5.3,5.1
CCOc1cc(/C=C2\NC(=S)N(c3c(C)n(C)n(-c4ccccc4)c3=O)C2=O)ccc1O,1.2,98.6*,-5.9,-3.0,-111.4,-19.8
Cc1cc(Nc2ccccc2)n(CCOC(=O)COc2ccccc2)n1,-16.6,98.1*,.,14.2,10.5,-0.9
NC(=O)c1cc2cc(Cl)ccc2oc1=O,0.9,-2.2,.,-8.2,0.2,4.0
CC1(C)CC(=O)C(C(C2=C(O)CC(C)(C)CC2=O)c2cccs2)C(=O)C1 (stereo unspecified),1.5,.,.,0.7,-3.2,-0.5
CC1(C)CC(=O)C2=C(C1)OC(N)=C(C#N)C2c1ccccc1[N+](=O)[O-] (stereo unspecified),-4.1,10.6,-2.9,0.7,35.9*,.
CNC[C@H]1Oc2ccc(NS(=O)(=O)c3ccc(F)cc3)cc2C(=O)N([C@@H](C)CO)C[C@H]1C,2.3,.,8.9,.,.,0.6
C[C@@H]1CN([C@@H](C)CO)C(=O)c2cc(C#CC3(O)CCCC3)cnc2O[C@@H]1CN(C)C(=O)C1CCOCC1,-1.4,.,4.5,.,.,2.8
CCCn1c(/C=C/c2ccco2)nc2ccccc21,-12.9,89.2*,-12.1,-3.4,-47.9,.
COC(=O)/C=C/c1ccc2c(c1)S(=O)(=O)N(c1cccc(OC)c1)[C@H]2CC(=O)OC,11.6,-2.4,1.7,-2.3,15.5,5.4
COC(=O)C(C(=O)OC)C(CC(=O)c1ccc(C)cc1)c1cc(OC)c(OC)c(OC)c1 (stereo unspecified),-21.2,97.4*,0.0,-0.6,5.2,-7.1
CC(Oc1ccc2c(c1)c1ccnc3c4ccccc4c(=O)n2c13)C(=O)NCCN1CCOCC1 (stereo unspecified),48.3*,-9.4,.,.,-14.4,-1.2
CN1C(=O)/C(=C/c2ccc(O)c([N+](=O)[O-])c2)NC1=S,3.2,45.7,7.7,12.2,11.5,.
CCn1ncc(S(=O)(=O)N2CCN(c3cccc(OC)c3)CC2)c1C,-2.5,47.0,-4.5,0.0,9.2,-1.7
O=C(C[C@H]1C[C@H]2c3cc(NC(=O)CC4CC4)ccc3O[C@H]2[C@H](CO)O1)NCCc1ccccc1,-14.1,.,11.4,.,.,1.9
CCN(CC)c1ccc(/C=N/N2CCOCC2)cc1,1.0,98.6*,.,9.8,4.0,3.5
CNC(=S)N(CCc1c(C)[nH]c2ccc(C)cc12)Cc1cccnc1,2.0,.,1.7,-0.5,-0.8,0.5
COc1ccc(CNc2nn3c(-c4cccc(C(=O)N(C)C)c4)cnc3s2)cc1,.,.,1.4,9.6,29.9*,-0.6
